High-throughput results as filed in PubChem BioAssay.
The list is not random: actives were taken first. Their share in the collection is about 4.7%.
tim23-1 inh = tim23-1 yeast growth inhibition; 1.3% of 330,000 active; inhibition, % at 20 µM; S. cerevisiae tim23-1 growth, BacTiter-Glo luminescence, 24 h;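 active = growth inhibition of the mutant yeast at or above 50%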;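 also: temperature-sensitive mutant grown at 25 °C; plate controls were DMSO-treated mutant yeast for no effect and medium wells lacking yeast for full effect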
tim10-1 inh = tim10-1 yeast growth inhibition. AID 463190. S. cerevisiae tim10-1 ts strain growth, BacTiter-Glo, 24 h. 2.2% of 330,000 active. inhibition, % at 20 µM;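 active = inhibition of at least 40%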;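 also: mutant grown at 25 °C; 0% = DMSO wells with yeast and 100% = wells holding no yeast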
SKKanGAS inh = SKKanGAS growth inhibition | S. pyogenes SKKanGAS, kanamycin growth, BacTiter-Glo, 6 h | inhibition, % at 7.5 µM | 1.3% of 300,000 active | AID 1662;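 active = mean replicate score, as percent of positive control median, at least 50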;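 also: strain carries kanamycin resistance gene driven by streptokinase promoter and grows in 40 µg/ml kanamycin; loss of luminescence reflects streptokinase promoter inhibition or plain growth inhibition; 0% = median of DMSO wells and 100% = positive control at its reference dose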
ATG4B inh = blocks human ATG4B protease cleavage of LC3 substrate; Q9Y4P1; 0.51% of 340,000 active; ATG4B cleavage of LC3-PLA2, NBD-HPC fluorescence, 1 h; inhibition, % at 8.33 µM; in the data active = inhibition above about 40%
Target sequence (Q9Y4P1 whole entry, looked up): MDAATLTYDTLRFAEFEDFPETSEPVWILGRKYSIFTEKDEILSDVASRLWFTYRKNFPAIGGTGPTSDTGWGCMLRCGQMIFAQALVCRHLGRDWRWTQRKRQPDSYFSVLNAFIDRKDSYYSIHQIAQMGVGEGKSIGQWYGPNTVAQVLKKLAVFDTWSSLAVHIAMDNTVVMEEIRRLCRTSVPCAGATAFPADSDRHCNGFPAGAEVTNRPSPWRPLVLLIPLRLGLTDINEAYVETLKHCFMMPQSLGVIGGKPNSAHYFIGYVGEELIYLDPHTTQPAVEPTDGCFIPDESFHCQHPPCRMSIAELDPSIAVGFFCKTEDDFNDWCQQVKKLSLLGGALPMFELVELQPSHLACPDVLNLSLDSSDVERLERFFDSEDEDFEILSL
TIM10 inh = growth inhibitors of TIM10 yeast strain; S. cerevisiae TIM10 strain growth, BacTiter-Glo luminescence, 24 h; inhibition, % at 10 µM; 1.4% of 330,000 active;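 active = inhibition of 40% or more at the single tested concentration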;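 also: wild-type TIM10 isogenic control strain grown at permissive 25 °C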
PfHsp90 set2 = reduces growth (ATP signal) of yeast expressing P. falciparum Hsp90. S. cerevisiae expressing PfHsp90, BacTiter-Glo ATP, 48 h; yeast lacking PDR1 and PDR3 efflux regulators. inhibition, % at 9.4 µM. 0.32% of 310,000 active. AID 504621;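 active = every replicate shows inhibition above about 80%, whatever the replicate mean, limit read from the data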;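 also: 0% = DMSO neutral controls and 100% = 20 µM radicicol positive controls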
Starred values were filed as active, the others as inactive; / = no result given.

SMILES	tim23-1 inh	tim10-1 inh	SKKanGAS inh	ATG4B inh	TIM10 inh	PfHsp90 set2
COC(C(=O)Nc1ccnn1C1CCN(Cc2nccs2)CC1)c1ccccc1 (stereo not given)	-5.6	-18.0	50.9*	7.5	3.4	5.1
CCOc1ccc(-c2nc(CSc3nncs3)cs2)cc1OC	34.6	29.8	-4.5	14.8	22.5	-17.1
CC(C)Nc1c(N)c(=O)oc2ccccc12	8.4	9.9	-5.5	-1.4	8.2	16.3
Cc1ccc(Nc2c(-c3ccccn3)nc3cccc(C)n23)cc1	40.9	-35.1	101.6*	6.9	22.0	-9.8
O=C(CCCCCNC(=O)c1ccccc1)N=Nc1c(O)[nH]c2c(Br)cc(Br)cc12	5.0	13.0	59.4*	/	8.8	/
Oc1ccc(-c2csc(Nc3ccccn3)n2)cc1	43.4	32.2	0.2	-9.1	32.9	-0.3
CCCc1[nH]nc2c1C(c1ccc(O)cc1OCC)C(C#N)=C(N)O2 (stereo not given)	24.3	30.6	-12.2	-5.4	18.2	26.9
O=C(NCCCc1ccccc1)c1cccc(NC(=O)c2ccccc2)c1	/	/	/	-3.1	/	2.9
O=C(C[n+]1cnn(CC(=O)c2ccc(Cl)cc2Cl)c1)c1ccc([N+](=O)[O-])cc1	/	/	93.3*	-5.7	/	-36.2
O=c1c2ccccc2c(C=Nc2ccc(O)cc2)c(O)n1Cc1ccccc1	11.3	20.6	66.5*	-9.6	19.0	-15.6
Cc1ccc(OCc2cc(C(=O)NCc3ccc(OC(F)(F)F)cc3)no2)cn1	12.0	2.3	-2.9	8.5	-14.2	6.1
C=CC(n1cncn1)C(O)(c1ccccc1)c1ccccc1 (stereo not given)	-293.5	-45.1	3.9	-12.1	-217.7	104.8*
Cc1c(C)c2c(OCC(=O)NC3CC3)cc3c(c2oc1=O)CCC(C)(C)O3	21.2	10.8	-1.4	9.2	8.6	-4.4
Cn1c(NCc2ccco2)nc2c1c(=O)n(Cc1ccc(Cl)c(Cl)c1)c(=O)n2C	6.3	11.7	58.7*	-5.9	32.2	-9.2
Cc1ccccc1C(=O)Nc1nnc(-c2ccc(F)cc2)o1	-9.1	4.8	61.4*	-1.7	13.9	-39.5
CC(=O)Nc1nc(NC(=O)/C=C/c2ccccc2)n(-c2ccccc2)n1	-5.1	-12.0	96.7*	3.8	-0.6	-12.5
O=C(CNC(=O)c1ccccc1)NC1(C(=O)NC2CCCCC2)CCCCC1	14.1	10.2	0.2	-6.7	12.4	11.5
N#C/C(=C(/O)c1cc2ccccc2o1)c1nc2ccccc2s1	-0.3	-30.1	61.0*	-22.1	17.4	15.6
CCN1CCN(c2nc3sc4c(c3c3ncnn23)CC(C)CC4)CC1 (stereo not given)	24.5	21.5	11.2	2.7	11.6	-1.5
Cc1cc(=O)oc2c3c(cc(OCC(=O)NC4CC4)c12)OC(C)(C)CC3	5.3	7.4	88.0*	-34.2	-2.7	12.2
Cc1cc(C)c2cccc(N)c2n1	10.4	17.9	-9.8	7.2	15.1	18.5
CCOC(=O)C1=C(N)N2C(=O)C(C)SC2=C(C(=O)OC)C1c1ccccc1OC (stereo not given)	-16.1	24.8	/	-7.7	-15.3	133.4*
Clc1ccc(-c2csc(=Nc3cccnc3)n2CCCn2ccnc2)cc1Cl	20.3	27.1	-3.0	8.1	31.7	-9.3
CCc1nc2c3cnn(-c4cc(Cl)ccc4C)c3ncn2n1	10.5	9.3	53.1*	-1.8	-3.6	-3.3
COc1cc(/C=N\Nc2nc3ccccc3[nH]2)cc(OC)c1OC	7.2	12.9	93.6*	-0.5	-0.1	4.7
SMILES	tim23-1 inh	tim10-1 inh	SKKanGAS inh	ATG4B inh	TIM10 inh	PfHsp90 set2
CCOc1cc(/C=N/NC(=O)Cc2ccc(C(F)(F)F)cc2[N+](=O)[O-])c(Br)cc1OC	-12.1	0.4	4.1	-1.8	0.0	/
Cc1ccccc1N=Nc1ccc(O)c2ncccc12	/	/	105.1*	30.6	/	-33.0
COc1ccc2[nH]c3c(=O)n(/N=C/c4ccc(OC)c(CN5CCCC5)c4)c(C)nc3c2c1	14.2	22.3	72.3*	14.3	4.9	-8.2
Cc1cc(NCCCn2ccnc2)n2nc(-c3ccc(Cl)cc3)cc2n1	24.4	23.2	7.8	-14.6	12.7	-35.0
CC1=CC(C)(C)N(C(=O)CN2C(=O)CCC2=O)c2ccccc21	5.3	10.6	-4.1	0.7	3.1	11.3
CC(=O)Nc1cn(-c2ccccc2)nc1-c1ccccc1	11.6	-9.7	9.8	1.5	0.2	-16.7
OCCOCCNc1ncnc2sc(-c3ccccc3)cc12	-1.8	28.8	-2.3	-11.4	21.6	3.7
CC(C)C[C@H](NC(=O)c1[nH]cnc1C(=O)N[C@@H](C)C(=O)OC(C)(C)C)C(=O)OCc1ccccc1	28.7	22.6	73.1*	-17.9	29.6	-13.6
CNS(=O)(=O)c1ccc(NC(=O)c2cnn3c(C(F)F)cc(-c4ccccc4)nc23)cc1	6.3	-4.2	53.4*	5.2	6.5	-0.5
Cc1cc(NCc2ccccn2)n2nc(C)c(-c3ccc(Cl)cc3)c2n1	17.1	17.9	81.1*	-6.6	27.5	1.9
O=C(CSc1nnc(-c2cccnc2)n1Cc1ccccc1)N1CCOCC1	-1.8	16.8	1.9	-2.8	14.7	/
Cc1ccc(NC(=O)C(=O)Nc2ccc(C)cn2)nc1	4.7	-13.0	1.6	1.8	9.0	-9.0
O=S(=O)(NCCCN1CCOCC1)c1ccc(Cl)s1	0.1	-19.3	-4.0	-2.0	1.5	-5.3
N#Cc1c(N)n(CCCN2CCOCC2)c2nc3ccccc3nc12	11.4	1.1	/	-18.9	-11.7	5.4
CCN(CC)c1ccc(/C=N/Nc2nc3ccccc3[nH]2)c(O)c1	43.9	17.5	94.1*	8.4	23.7	18.2
CC(=O)N(CCC(Cc1ccccc1)c1ccc2c(c1)OCO2)Cc1ccc(Cl)cc1 (stereo not given)	5.2	17.9	64.0*	1.9	34.2	-98.7
CON=C(C(=O)NC1C(=O)N2C(C(=O)O)=C(CSc3nc(=O)c(=O)[nH]n3C)CSC12)c1csc(N)n1 (stereo not given)	/	/	/	1.4	/	-9.9
COc1cccc(-c2nnc(NC(=O)c3ccc(S(=O)(=O)N4CC(C)OC(C)C4)cc3)o2)c1 (stereo not given)	26.5	27.0	92.8*	-8.7	25.4	-9.9
O=S(=O)(Nc1cc(Sc2cccc3cccnc23)c(O)c2ccccc12)c1ccc(F)cc1	/	/	87.4*	6.5	/	/
CCCn1c(SCC(=O)NCc2ccco2)nc2c1c(=O)n(C)c(=O)n2C	12.2	-4.8	-4.5	-6.7	-0.3	-11.1
Cc1ccc2c(c1)N(CCC(=O)NC1CC1)C(=O)C(C)O2 (stereo not given)	-6.6	12.3	-1.0	-4.7	3.7	11.2
O=C(Nc1ccc([N+](=O)[O-])cc1)Nc1ccc(Cl)cc1F	-18.7	25.2	58.4*	-3.6	3.8	16.6
